Laboratory results from PubChem BioAssay AID720597 (Broad Institute, 2013).
Potency and affinity values are given separately.

These compounds were tested against NAD-dependent protein deacylase sirtuin-5, mitochondrial (Homo sapiens) (UniProt Q9NXA8) (assay: SIRT5 deacylase inhibitors, dose response, biochemical, fluorescence imaging, cherry-pick, set 6 (AID 720597;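 also: lower AMC signal can also come from blocking the trypsin step; 0% = median of neutral control wells and -100% = median of positive control wells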)). Settings: Purified SirT5, succinyl-peptide-AMC/trypsin fluorescence; series mostly up to 15 µM; activity change, negative = inhibition: at the top concentration;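 active = fitted half-maximal dose no more than twice the top valid tested dose, for compounds that lower signal; inconclusive = fit invalid, or curve flat with activity between -70 and -30; inactive = potency past limit, curve flat within ±30, or signal increasing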.
Chain of NAD-dependent protein deacylase sirtuin-5, mitochondrial (Homo sapiens) (Q9NXA8 whole entry, looked up): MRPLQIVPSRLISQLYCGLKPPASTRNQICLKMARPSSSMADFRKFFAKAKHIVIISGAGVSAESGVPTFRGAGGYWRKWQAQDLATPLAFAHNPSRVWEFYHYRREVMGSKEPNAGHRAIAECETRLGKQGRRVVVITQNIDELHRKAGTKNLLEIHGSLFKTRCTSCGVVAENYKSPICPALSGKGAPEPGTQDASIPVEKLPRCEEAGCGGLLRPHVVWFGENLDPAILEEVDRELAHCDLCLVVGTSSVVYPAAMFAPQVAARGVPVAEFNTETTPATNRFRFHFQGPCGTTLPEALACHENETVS

Activity change, negative = inhibition, inactive:
C[C@@H]1CN([C@H](C)CO)C(=O)Cc2cc(NC(=O)Nc3ccc(F)cc3)ccc2O[C@@H]1CN(C)C 1.73%, C[C@H](CO)N1C[C@H](C)[C@@H](CN(C)Cc2ccc(Cl)c(Cl)c2)Oc2ccc(NC(=O)CCC(F)(F)F)cc2CC1=O -5.49%, Cc1ccc(S(=O)(=O)N(C)C[C@H]2OCCCC[C@H](C)Oc3ccc(NS(=O)(=O)c4ccc(Cl)cc4)cc3C(=O)N([C@H](C)CO)C[C@H]2C)cc1 -1.84%, COc1ccc(S(=O)(=O)Nc2ccc3c(c2)C(=O)N([C@@H](C)CO)C[C@@H](C)[C@@H](CN(C)Cc2ccc(C(F)(F)F)cc2)OCCCC[C@H](C)O3)cc1 -25.7%, Cc1ccc(S(=O)(=O)N(C)C[C@@H]2OCCCC[C@H](C)Oc3ccc(NS(=O)(=O)c4ccc(Cl)cc4)cc3C(=O)N([C@@H](C)CO)C[C@@H]2C)cc1 -15.5%, CCOc1ccc(C)cc1S(=O)(=O)n1ccnc1C -12.4%, CO[C@@H]1CN(C)C(=O)c2ccc(NC(=O)Nc3ccccc3)cc2OC[C@@H](C)N(C(C)=O)C[C@H]1C -32.1%, C[C@H](CO)N1C[C@H](C)[C@H](CN(C)C(=O)c2ccccc2F)Oc2ncc(Br)cc2C1=O -2.09%, O=C1CNC[C@H]2[C@@H](c3ccc(C4=CCCC4)cc3)[C@H](CO)N12 34.8%, C[C@H](O)C#Cc1ccc2c(c1)O[C@@H](CN(C)Cc1ccc(-c3ccccc3)cc1)[C@@H](C)CN([C@H](C)CO)S2(=O)=O 10.3%, C[C@H]1CN([C@@H](C)CO)C(=O)c2ccccc2-c2ccccc2CO[C@@H]1CN(C)Cc1ccc(C(F)(F)F)cc1 7.02%, C=CCOC(=O)[C@@H]1[C@H]2C(=O)O[C@H](c3ccccc3)[C@H](c3ccccc3)N2[C@H](c2ccc(OCCOC(=O)[C@@H]3C[C@@H]4C(=O)N[C@@H](Cc5ccccc5)C(=O)N4[C@@H]3c3ccc(O)cc3)cc2)[C@@]12C(=O)Nc1ccc(I)cc12 12%, C[C@H]1CN([C@@H](C)CO)C(=O)c2c(c3ccccc3n2C)-c2ccccc2CO[C@H]1CN(C)Cc1ccccc1 11.1%, C[C@@H]1CN([C@H](C)CO)S(=O)(=O)c2ccc(C#Cc3cccc(F)c3)cc2O[C@@H]1CN(C)CC1CC1 -28.8%, COc1ccc(S(=O)(=O)N(C)C[C@H]2OCCCC[C@H](C)Oc3ccc(NS(=O)(=O)c4ccc(C)cc4)cc3C(=O)N([C@@H](C)CO)C[C@@H]2C)cc1 -19.4%, C[C@H]1CN([C@@H](C)CO)C(=O)c2c(c3ccccc3n2C)-c2ccccc2CO[C@@H]1CN(C)Cc1ccc2c(c1)OCO2 -10.7%, C[C@H]1CN([C@@H](C)CO)S(=O)(=O)c2ccc(C#CC3CC3)cc2O[C@@H]1CN(C)Cc1ccccc1F -7.85% [at 16 µM], O=C(NCC[C@H]1CC[C@H](NC(=O)C2CC2)[C@@H](CO)O1)c1cc(Cl)cc(Cl)c1 29%, CC(C)NC(=O)NCC[C@H]1CC[C@@H](NS(=O)(=O)c2ccc(-c3ccccc3)cc2)[C@H](CO)O1 -21.9%, O=C(NCC[C@H]1CC[C@H](NC(=O)C2CC2)[C@H](CO)O1)c1cc(Cl)cc(Cl)c1 25.4%, Cc1ccc(S(=O)(=O)N(C)C[C@H]2OCCCC[C@H](C)Oc3ccc(NS(=O)(=O)c4ccc(Cl)cc4)cc3C(=O)N([C@@H](C)CO)C[C@@H]2C)cc1 2.27%, COc1ccccc1S(=O)(=O)N(C)C[C@H]1Oc2cc(C#CCC(C)C)ccc2S(=O)(=O)N([C@H](C)CO)C[C@@H]1C -10.2%, COc1cccc(S(=O)(=O)N(C)C[C@@H]2Oc3cc(C4=CCCC4)ccc3S(=O)(=O)N([C@H](C)CO)C[C@H]2C)c1 1.6%, C[C@@H]1CN([C@@H](C)CO)C(=O)c2cccc(N(C)C)c2O[C@@H]1CN(C)Cc1ccccc1 35.5%, C[C@@H]1CCCCO[C@@H](CN(C)Cc2ccc(C(F)(F)F)cc2)[C@@H](C)CN([C@@H](C)CO)C(=O)c2cc(NS(=O)(=O)c3cccs3)ccc2O1 -24%, CC(C)[C@@H](C)NC(=O)N(C)C[C@@H]1OCc2ccccc2-c2c(n(C)c3ccccc23)C(=O)N([C@@H](C)CO)C[C@@H]1C -18.6%, C[C@@H]1CN([C@H](C)CO)C(=O)c2cc(N(C)C)ccc2O[C@H]1CN(C)S(=O)(=O)c1ccccc1 -5.41%, CCCC(=O)Nc1ccc2c(c1)OC[C@@H](C)N(Cc1ccccc1)C[C@H](C)[C@H](OC)CN(C)C2=O -13%, O=C(Nc1cc(F)ccc1F)N1CCCCN2[C@H](CO)[C@H](c3ccc(-c4ccccc4)cc3)[C@H]2C1 9.93%
